According to PubChem BioAssay AID504652 (National Center for Advancing Translational Sciences (NCATS), 2011):
The campaign covered roughly 360,000 compounds. About 11,000 (3.1%) were called active. What follows is part of a selection rich in actives, with near analogues and random picks from the rest. A number with no mark means an inactive call. Rule as the data show it: active = activity change below about -30%; inactive = the rest.
% is scaled to controls: 0 for no effect and ±100 for the full control effect.

What follows are compounds tested against D(1A) dopamine receptor (Homo sapiens) (UniProt P21728) (assay: Antagonist of Human D 1 Dopamine Receptor: qHTS). Conditions: HEK293 TREx D1 cells, calcium flux, dopamine EC80; at 10 µM; active compounds read low.
D(1A) dopamine receptor (Homo sapiens), sequence (P21728 whole entry, looked up): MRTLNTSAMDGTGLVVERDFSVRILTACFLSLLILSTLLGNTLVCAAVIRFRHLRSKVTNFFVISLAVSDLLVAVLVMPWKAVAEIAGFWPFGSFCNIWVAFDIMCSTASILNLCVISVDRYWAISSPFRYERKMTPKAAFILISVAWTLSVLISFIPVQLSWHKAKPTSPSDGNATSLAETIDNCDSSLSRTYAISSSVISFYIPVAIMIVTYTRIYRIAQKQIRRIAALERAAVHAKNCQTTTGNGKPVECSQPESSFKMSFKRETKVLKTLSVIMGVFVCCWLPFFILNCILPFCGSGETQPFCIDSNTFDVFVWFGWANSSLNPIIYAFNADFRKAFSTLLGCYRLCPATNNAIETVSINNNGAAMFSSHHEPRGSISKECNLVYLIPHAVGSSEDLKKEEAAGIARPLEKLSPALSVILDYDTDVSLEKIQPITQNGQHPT
Excerpt: Dopamine receptors (DARs) are involved in the etiology and/or therapy of a number of neuropsychiatric and endocrine disorders. For instance, all receptor-based antiparkinsonian drugs work via stimulating the […] DAR subtype whereas all FDA-approved antipsychotic agents are antagonists of this receptor. […] There are three different types of allosteric modulators that we are seeking, two of which will stimulate or augment receptor signaling, allosteric agonists and potentiators, while the third, allosteric antagonists, will attenuate receptor signaling. The present primary screening assay measures compound antagonism after an EC80 addition of dopamine by tracking calcium flux in a […], inducible Hek293 Trex D1 cell line. NIH Chemical Genomics Center [NCGC] NIH Molecular Libraries Probe Centers Network [MLPCN] MLPCN Grant: NS064831-01 Assay Submitter (PI): David Sibley
Freshly passaged cells are plated in 1536 well black, clear bottom plates at a density of 4000 cells/well in 3 ul of complete media containing 1x tetracycline inducer. After an overnight incubation at 30 C in 5% CO2, cells are loaded with 2 ul of the no wash Calcium Assay Kit (ABD Bioquest) and incubated at room temperature for 30 to 90 minutes. Agonist read: A 10 cycle (1 second/cycle) baseline measurement is taken and then the FDSS online 1536 pintool delivers 23 nl of compound library (as well as dopamine controls) to the plate. The plate is measured for kinetically at 1 cycle/sec for 180 seconds. Following the 180 second read, 1 ul of an EC80 (negative modulation assay) is delivered by an onboard pipette head. Measurements are taken kinetically for an additional 180 seconds.
In the case of `CC1=CC(=Cc2sc3ccccc3[n+]2C)C=C(C)O1`, the activity change, negative = inhibition is reported as -35.2% (active).
In the case of `COC(=O)C1=C(c2ccc(C(C)=O)cc2)C[C@@H]2CC[C@H]1N2C(=O)NCCNC(C)=O`, the activity change, negative = inhibition is reported as 24%.
Compound `O=C(Nc1ccc(Cl)cc1C(=O)c1ccccc1)c1cc(Cl)cc(Cl)c1` has an activity change, negative = inhibition of 23.8%.
`CC(C)CN1CCN(Cc2ccccc2C(F)(F)F)CC1CCO` (configuration not stated) showed an activity change, negative = inhibition of 0.591%.
Compound `Cc1nn(-c2ccccc2)c(C)c1NC(=O)COC(=O)Cc1ccccc1` has an activity change, negative = inhibition of -0.424%.
With `COC(=O)C1=C(c2ccc(F)cc2OCc2ccccc2)C[C@@H]2CC[C@H]1N2C(=O)NCc1ccc(C(C)(C)C)cc1` the activity change, negative = inhibition was -11.5%.
Compound `COc1ccccc1N=C1SCCCN1C` has an activity change, negative = inhibition of -10.1%.
For `C[C@]12CC[C@H](O)C[C@H]1CC[C@@H]1C2CC[C@]2(C)[C@@H](C3=CC(=O)OC3)[C@@H](O)C[C@]12O` (some centres not stated), the activity change, negative = inhibition was -17.2%.
With `COC(=O)C1=C(c2ccccc2OCc2ccccc2)C[C@@H]2CC[C@H]1N2C(=O)NCc1ccc(OC)cc1` the activity change, negative = inhibition was -30.4% (active).
`Cn1cc(C(=O)OCC(=O)N2CCCC2)c2ccccc21` gave an activity change, negative = inhibition of -0.659%.
In the case of `NCC(O)c1ccc(O)cc1` (configuration not stated), the activity change, negative = inhibition is reported as -66.9% (active).
`COC(=O)C1=C(c2cccc(OCc3ccccc3)c2)C[C@@H]2CC[C@H]1N2C(=O)NNCc1ccccc1` gave an activity change, negative = inhibition of -14.3%.
`O=C(CCNS(=O)(=O)c1ccccc1)Nc1ccc(Cl)cc1C(=O)c1ccccc1` gave an activity change, negative = inhibition of -6.99%.
`c1cncc(CNCCc2c[nH]c3ccccc23)c1` was tested, and the activity change, negative = inhibition was -33.9% (active).
`CN1CCN(C(=O)COc2ccc(C(C)(C)C)cc2Br)CC1` was tested, and the activity change, negative = inhibition was -15.7%.
Compound `CCN1CCN(c2ccc([N+](=O)[O-])cc2C#N)CC1` has an activity change, negative = inhibition of 1.99%.
With `COc1c(O)ccc2c1-c1c3c(cc4c1C(C2)N(C)CC4)OCO3` (configuration not stated) the activity change, negative = inhibition was -68% (active).
With `CN(C)CC1CCCCC1=O` (configuration not stated) the activity change, negative = inhibition was 9.1%.
`CSc1nc2ccc(C)cc2c(=O)n1-c1cccnc1` showed an activity change, negative = inhibition of 7.08%.
Work on `CC(C)c1ccc(-n2c(O)c(/C=N/N3CCOCC3)c(=O)[nH]c2=S)cc1` yielded an activity change, negative = inhibition of 21.3%.
With `O=C(CCCn1c(=O)[nH]c2cc(Cl)ccc2c1=O)N1CCC2(CC1)OCCO2` the activity change, negative = inhibition was -7.09%.
`Cc1cc(OCc2cc(C(=O)O)oc2C)c2c3c(c(=O)oc2c1)CCCC3` showed an activity change, negative = inhibition of 63%.
Work on `CNC(=O)O/N=C(\N)Cc1csc2ccccc12` yielded an activity change, negative = inhibition of -21.2%.
Compound `O=c1[nH]c(=S)n(C2CC2)c(O)c1/C=N/N1CCOCC1` has an activity change, negative = inhibition of -3.33%.
With `O=C(COC(=O)c1ccccc1)Nc1ccc(Cl)cc1C(=O)c1ccccc1` the activity change, negative = inhibition was -31.5% (active).
In the case of `Cc1ccc(Cn2c(C)c3cnn(CC(=O)N4CCC5(CC4)OCCO5)c(=O)c3c2C)cc1`, the activity change, negative = inhibition is reported as -49.4% (active).
Compound `CC(C)Oc1cccc(C(=O)C2CCCN(C3CCOCC3)C2)c1` (configuration not stated) has an activity change, negative = inhibition of -26.6%.
